Rows were chosen to be rich in hits. Some 2.4% of all compounds tested hit in one or more screens of this group.
POLI inh – DNA polymerase iota (human) inhibition | Pol iota fluorescent replication assay, 10 min | Potency, µM (titrated, usually from 115 µM), without a hit: at the top dose activity, negative = inhibition, hits mostly inhibitors | 390,000 tested, 1% active | AID 588590
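Fluorescent replication assay read twice, at 0 min and 10 min after adding 50 nM (final) substrate. Enzyme (10 nM) and compounds were first incubated 15 min at room temperature; enzyme-free buffer wells were negative controls.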
TDP1 block – blocks human tyrosyl-DNA phosphodiesterase 1. recombinant TDP1, AlphaScreen DNA substrate cleavage. Potency, µM (titrated, usually from 130 µM), inactives show top-dose activity change, negative = inhibition, actives largely listed as inhibitors. 350,000 tested, 0.28% active; note: % is set by controls: 0 for no effect and ±100 for the full control effect; nearly all actives have a fitted effect of over 40% in size
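Compounds were preincubated with Tdp1 (1 nM final) for 15 min at room temperature before substrate (15 nM final) started a 5 min reaction; beads (10 ug/ml final) were then added for 10 min before AlphaScreen detection.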
Pol beta inh – DNA polymerase beta (human) inhibition. P06746. Pol beta primer extension/strand displacement, fluorescence kinetic. Potency, µM (titrated, usually from 114 µM), for inactives: top-dose activity change, negative = inhibition, hits mostly inhibitors. 340,000 tested, 1.3% active; note: % is set by controls: 0 for no effect and ±100 for the full control effect
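Values derive from four-parameter Hill fits of normalized kinetic data: reads at 0 and 10 min following addition of 50 nM substrate to 10 nM Pol beta preincubated 15 min with compound.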
POLK inh – DNA polymerase kappa (human) inhibition; AID 588579; purified Pol kappa, fluorescent DNA synthesis assay, 10 min; Potency, µM (titrated, usually from 107 µM), without a hit: at the highest dose activity, negative = inhibition, hits mostly inhibitors; Q9UBT6; 400,000 tested, 0.53% active; note: % is set by controls: 0 for no effect and ±100 for the full control effect
Target sequence (Q9UBT6 whole entry, looked up): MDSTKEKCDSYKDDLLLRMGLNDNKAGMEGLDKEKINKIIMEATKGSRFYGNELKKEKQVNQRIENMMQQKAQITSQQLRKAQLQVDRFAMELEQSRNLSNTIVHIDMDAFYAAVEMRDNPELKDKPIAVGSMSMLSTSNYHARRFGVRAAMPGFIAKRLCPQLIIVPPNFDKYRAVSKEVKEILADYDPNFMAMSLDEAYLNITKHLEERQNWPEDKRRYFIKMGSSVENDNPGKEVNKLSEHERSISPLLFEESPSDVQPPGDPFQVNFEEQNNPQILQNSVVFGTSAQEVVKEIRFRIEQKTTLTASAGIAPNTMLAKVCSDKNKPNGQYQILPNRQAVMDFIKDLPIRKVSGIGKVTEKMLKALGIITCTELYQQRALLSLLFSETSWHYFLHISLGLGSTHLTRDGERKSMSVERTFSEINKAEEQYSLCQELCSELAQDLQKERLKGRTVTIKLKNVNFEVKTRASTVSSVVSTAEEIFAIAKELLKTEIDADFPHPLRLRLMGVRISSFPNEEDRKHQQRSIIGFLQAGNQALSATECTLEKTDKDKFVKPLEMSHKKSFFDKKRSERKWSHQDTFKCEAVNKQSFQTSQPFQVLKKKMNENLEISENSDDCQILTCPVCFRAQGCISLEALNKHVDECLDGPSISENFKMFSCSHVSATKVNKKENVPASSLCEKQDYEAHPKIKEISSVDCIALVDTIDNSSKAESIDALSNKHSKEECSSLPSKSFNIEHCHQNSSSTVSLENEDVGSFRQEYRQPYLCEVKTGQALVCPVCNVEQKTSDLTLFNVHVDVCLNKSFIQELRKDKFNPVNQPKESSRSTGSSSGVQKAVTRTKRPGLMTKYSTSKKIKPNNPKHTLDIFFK
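Here, compound and 10 nM enzyme are combined for 15 min at room temperature; adding 50 nM substrate (final) starts DNA synthesis, tracked by fluorescence at 0 and 10 min against buffer-only wells.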
FEN1 inhibitor – human FEN1 inhibition | P39748 | Potency, µM (highest dose often 114 µM), for the others: at the highest dose activity change, negative = inhibition, actives largely listed as inhibitors | 390,000 tested, 0.35% active | Recombinant FEN1 flap cleavage, fluorescence, 15 min; note: % is set by controls: 0 for no effect and ±100 for the full control effect; nearly all actives have a fitted effect of over 65% in size
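FEN1 at 10 nM, compound pretreatment for 15 min (room temperature), 50 nM final substrate to initiate; endpoint reads at 0 and 15 min; DMSO-only plates used as vehicle background.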
Pol eta inh – inhibitors of human DNA polymerase eta | Q9Y253 | recombinant Pol eta, fluorescent DNA replication assay | Potency, µM (highest dose often 114 µM), without a hit: at the highest dose activity change, negative = inhibition, most hits filed as inhibitors | 390,000 tested, 1.2% active; note: % is set by controls: 0 for no effect and ±100 for the full control effect
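Pol eta (10 nM) was preincubated with compounds for 15 min at room temperature, after which fluorescent replication substrate (50 nM final) was added to start the reaction. Fluorescence was read kinetically at 0 and 10 min.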
* = called active by the depositor; i = inactive; ? = inconclusive; nt = no result shown; [ ] = dose if it differs, or a comment. Calls come from the whole dose curve; as a rule, active = well fitted curve in the direction sought with a large enough effect; inconclusive = small, poorly fitted or top-dose-only effect, or another doubt; inactive = no such curve, though single readings can be large; an effect the other way counts as inactive or inconclusive. Potency is the fitted concentration of half-maximal effect.

SMILES	POLI inh	TDP1 block	Pol beta inh	POLK inh	FEN1 inhibitor	Pol eta inh
O=C(O)CNS(=O)(=O)c1ccc2c(c1)CCCC2	98%	50µM*	42%	-18%	-2%	-11%
CC(=C/c1ccccc1)/C=N/NC(=O)c1ccc2nc[nH]c2c1	13%	0%	32µM*	0%	-9%	-4%
COc1cccc(NC(=O)CSc2nc3c(c(-c4ccco4)c2C#N)CCCC3)c1	-13%[58.9 µM]	0%	-28%	-15%	-5%	-10%
Cc1cc(O)c(C=O)c2c1C(=O)Oc1c(C)c(O)c3c(c1O2)C(O)OC3=O (stereo unspecified)	nt	7.9µM*	nt	10µM*	nt	nt
CCC(=O)Nc1ccc(C(=O)CSc2nnc(-c3ccccc3F)n2C2CC2)cc1	?	-3%	28µM*	-32%	5%	?
CCOC(=O)C1Nc2ccc(C)cc2C2C=CCC12 (stereo unspecified)	?	nt	nt	-22%	-11%	-11%
Cc1cc(C)cc(NC2=C(N)C(=O)c3ccccc3C2=O)c1	7.9µM*	nt	-7%	5%[60.1 µM]	-14%	-8%
CCOC(=O)CNC(=O)c1cc2c(=O)n3cccc(C)c3nc2n1C	33%	-5%	71µM*	-20%	24%	-5%
CC(C)c1ccc(NC(=O)COC(=O)CC2CCCC2)cc1	7%	-11%	nt	-22%	?	-17%
COc1ccc(CCn2c(C3CCCCC3)nc3c(c(=O)c4ccccc4n3C)c2=O)cc1OC	?	0%	16%	-6%	-1%	2%
CO/N=C(\C(=O)N[C@@H]1C(=O)N2C(C(=O)O)=C(COC(C)=O)CS[C@H]12)c1csc(N)n1	nt	-12%	nt	nt	?	nt
Cc1cccn2c(=O)c(C(=O)NCc3ccc(F)cc3)c(O)nc12	-29%	0%	26%	15%	7%	-7%
Cc1nn(-c2ccc(F)cc2)c2nc(N)c(C#N)c(-c3ccc(O)c(O)c3)c12	73%	nt	?	-25%	-20%	?
COc1cc2c(C#N)c(N3CCN(C)CC3)nc(N)c2c(N)n1	nt	7%	-6%	nt	nt	nt
Cc1cccc(CNC(=O)CN2C(=O)CCn3nc(-c4cn(C)c5ccccc45)cc32)c1	?	8%	18µM*	-10%[60.1 µM]	4%	-5%
COc1cc(/C=C/c2nc(C#N)c(N3CCC(C)CC3)o2)cc(OC)c1OC	19%	2%	-15%	-18%	-2%	-18%
Nc1c(C(=O)O)sc2nc(-c3ccccc3)cc(-c3ccc(Cl)cc3)c12	?	71µM*	-26%	-30%	0%	10%
Cc1ccc2c(c1)-c1nc(-c3ccccc3)cc(-c3ccccc3)c1CO2	37%	-1%	5%	13%	5%	-21%
O=C1c2ccccc2C(=O)N1c1ccncc1	nt	5%	nt	nt	nt	nt
O=S(=O)(c1ccc(Br)cc1)c1nc(-c2ccco2)oc1SCc1ccccc1Cl	79µM*	6%	13%	?	0%	-1%
Cc1nnc(N2CCN(c3ccccc3F)CC2)c2c1nnn2Cc1ccc(F)cc1	24%	5%	30%	4%	6%	-14%
O=S(=O)(c1ccccc1C(F)(F)F)N1CCN(c2nc(-c3cccs3)nc3ccccc23)CC1	?	0%	nt	10%	11%	nt
Cc1nc(CNS(=O)(=O)c2ccc3c(c2)CCCC3)cs1	11%	3%	-6%	-9%	-19%	-9%
CC(C)c1ccc(/C=C2\SC(=O)N(CC(=O)NC3CCS(=O)(=O)C3)C2=O)cc1 (stereo unspecified)	16µM*	-6%	?	-16%	-8%	50µM*
CCc1cccc(NC(=O)Cn2nc(-c3ccc(OC)cc3)ccc2=O)c1	6%	7%	-26%	-11%[60.1 µM]	3%	-24%
SMILES	POLI inh	TDP1 block	Pol beta inh	POLK inh	FEN1 inhibitor	Pol eta inh
COc1cc2c(NC3CCN(C)CC3)nc(N3CCCN(C)CC3)nc2cc1OCCCCCN	?	nt	nt	?	8.9µM*	nt
C=CCSc1nnc2nc3c(nn12)c1cc(C)ccc1n3CC=C	?	2%	25µM*	2%	-10%	?
CCOc1ccc(N=C2NC(=O)S/C2=C\c2ccc(N(C)C)cc2)cc1	?	7%	3%	-5%	?	79µM*
CCCCNS(=O)(=O)c1cc(-c2nn(C)c(=O)c3ccccc23)ccc1C	?	nt	35µM*	?	-13%	?
Cc1cccc(-n2ccnc2SCC(=O)Nc2nc3ccccc3s2)c1	?	7%	?	-3%[60.1 µM]	20%	-4%
CCCCN(CC)CCCNC(=O)C1CCN(c2nc3ccc(CC)cc3s2)CC1	-2%	9%	3%	-6%	13%	nt
CN(C(=S)NC(=O)c1ccc(Cl)cc1)C1CCCCC1	?	-6%[56.1 µM]	11µM*	-43%	5%	?
Cc1ccc(OCc2nnc(NC(=O)c3ccco3)s2)cc1	-10%	3%	-4%	-10%	-1%	?
Cc1cc2nc3ccc(N(C)C)cc3nc2cc1N	6.3µM*	nt	nt	?	?	?
Cn1c(=O)c2cc(C(=O)NC3CCCCCC3)sc2c2ccccc21	-7%	-5%	8.9µM*	-14%	1%	?
C=CCOc1cccc(C2/C(=C(/O)c3ccc4c(c3)CC(C)O4)C(=O)C(=O)N2CCN2CCOCC2)c1 (stereo unspecified)	89µM*	7%	-19%	-14%	14%	-3%
C=CCN(c1nc(C)c(Br)c(OC)n1)S(=O)(=O)c1ccc(C)cc1	3%	50µM*	2%	-1%	18%	3%
Cc1cc(C)c(S(=O)(=O)/N=C2\C=CC(=O)C(Cl)=C2)c(C)c1	?	4%	35µM*	?	-21%	?
CC(C)CSC1=NSC2=NC(=O)/C(=C\c3cccs3)C(=N)N12	75%	-5%	1%	-25%	-8%	?
O=C(Nc1ccc2[nH]c(=S)sc2c1)c1ccccc1	138%	9%	11%	-6%	-5%	-15%
Cc1cccc(NC(=O)NNC(=O)c2cc3ccccc3cc2O)c1C	50µM*	3%	35µM*	?	2%	-26%
COc1cccc(-n2nnc3c(=O)n(CC(=O)N4CCC(C)CC4)cnc32)c1	19%	0%	6%	1%	-16%	-9%
Cc1ccc(NC(=O)CN(C)C(=O)Cn2ncc(Cl)c(Cl)c2=O)cc1	45µM*	3%	?	-16%	-6%	?
COc1ccc(/C=C(\C#N)c2nc3ccc(C)cc3[nH]2)cc1Oc1ccc(C(F)(F)F)cc1[N+](=O)[O-]	71%	8%	?	0%	-8%	-9%
Cn1c(NC2=NC3(CCCC3)C3=C(CCCC3=O)N2)nc2ccccc21	nt	3%	nt	nt	nt	nt

Source: PubChem (National Center for Advancing Translational Sciences (NCATS))
